Data: PubChem BioAssay (Tox21)
Records with an inconclusive call do not appear. Active and inactive are the calls of the source. Unless noted, the call rests on the fitted dose curve; in most records, active means well fitted curve in the direction sought with a large enough effect in the repeat runs; inconclusive means weak or mixed curves; inactive means no such curve, though single readings can be large; an effect the other way counts as inactive or inconclusive.

Assays:
[1] = target: Luciferin 4-monooxygenase (Photinus pyralis) (UniProt P08659); assay: qHTS assay to identify small molecule inhibitors of firefly luciferase (AID 1224835); further: nearly all actives have a fitted effect of over 25% in size
Luciferin 4-monooxygenase (Photinus pyralis), sequence (P08659 whole entry, looked up): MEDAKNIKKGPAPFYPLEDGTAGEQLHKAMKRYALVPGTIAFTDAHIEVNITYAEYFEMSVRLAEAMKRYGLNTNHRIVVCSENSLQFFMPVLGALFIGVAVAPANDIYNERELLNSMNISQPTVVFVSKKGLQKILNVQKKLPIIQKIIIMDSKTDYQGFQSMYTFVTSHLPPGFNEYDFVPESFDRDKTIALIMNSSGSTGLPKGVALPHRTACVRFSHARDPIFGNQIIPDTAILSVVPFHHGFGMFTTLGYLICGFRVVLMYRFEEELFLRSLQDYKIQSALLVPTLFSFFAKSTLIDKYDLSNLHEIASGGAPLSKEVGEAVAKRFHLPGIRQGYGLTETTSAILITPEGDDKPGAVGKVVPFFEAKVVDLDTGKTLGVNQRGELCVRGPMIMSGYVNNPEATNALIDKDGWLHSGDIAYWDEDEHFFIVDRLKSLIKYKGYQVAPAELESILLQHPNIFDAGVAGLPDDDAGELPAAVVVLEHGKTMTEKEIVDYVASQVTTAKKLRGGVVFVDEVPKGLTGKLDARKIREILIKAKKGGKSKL
How it was run: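 Biochemical qHTS: compounds run as interplate titrations against purified firefly enzyme, with D-luciferin and ATP each at its KM concentration. Light output recorded by CCD imaging.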

[2] = qHTS assay to identify small molecule agonists of the constitutive androstane receptor (CAR) signaling pathway - cell viability counter screen (AID 1224836); further: nearly all actives have a fitted effect of over 45% in size
How it was run: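 23 h treatment, 37 C, 5% CO2. Cell line: HepG2 stably expressing hCAR with a CYP2B6-2.2kb construct. Co-treatment: PK11195, 0.75 uM final. Read-out: CellTiter-Fluor fluorescence intensity.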

[3] = qHTS assay to identify small molecule antagonists of the constitutive androstane receptor (CAR) signaling pathway - cell viability counter screen (AID 1224837); further: nearly all actives have a fitted effect of over 45% in size
How it was run: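 Using CellTiter-Fluor, viability is scored in HepG2 cells stably carrying hCAR and a 2.2kb CYP2B6 reporter after 23 hr compound exposure across 15 concentrations, with CITCO present at 50 nM.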

[4] = qHTS assay to identify small molecule antagonists of the estrogen related receptor signaling pathway with the pleiotropic PPARgamma coactivator (PGC) from Tox21 10K library - cell viability counter screen (AID 1224840; active means well fitted cell-killing curve with a large enough effect in the repeat runs, not every such curve was filed as active; further: nearly all actives have a fitted effect of over 40% in size)
How it was run: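 Here the PGC/ERR cells serve as a cytotoxicity control: they are exposed to compounds for 17.5 hours at 37 C, and live-cell signal is quantified using CellTiter-Fluor fluorescence.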

[5] = target: Thyrotropin receptor (Homo sapiens) (UniProt P16473); assay: qHTS assay to identify small molecule agonists of the thyroid stimulating hormone receptor (TSHR) signaling pathway (AID 1224843; calls by dose curve; further: nearly all actives have a fitted effect of over 45% in size)
Thyrotropin receptor (Homo sapiens), sequence (P16473 whole entry, looked up): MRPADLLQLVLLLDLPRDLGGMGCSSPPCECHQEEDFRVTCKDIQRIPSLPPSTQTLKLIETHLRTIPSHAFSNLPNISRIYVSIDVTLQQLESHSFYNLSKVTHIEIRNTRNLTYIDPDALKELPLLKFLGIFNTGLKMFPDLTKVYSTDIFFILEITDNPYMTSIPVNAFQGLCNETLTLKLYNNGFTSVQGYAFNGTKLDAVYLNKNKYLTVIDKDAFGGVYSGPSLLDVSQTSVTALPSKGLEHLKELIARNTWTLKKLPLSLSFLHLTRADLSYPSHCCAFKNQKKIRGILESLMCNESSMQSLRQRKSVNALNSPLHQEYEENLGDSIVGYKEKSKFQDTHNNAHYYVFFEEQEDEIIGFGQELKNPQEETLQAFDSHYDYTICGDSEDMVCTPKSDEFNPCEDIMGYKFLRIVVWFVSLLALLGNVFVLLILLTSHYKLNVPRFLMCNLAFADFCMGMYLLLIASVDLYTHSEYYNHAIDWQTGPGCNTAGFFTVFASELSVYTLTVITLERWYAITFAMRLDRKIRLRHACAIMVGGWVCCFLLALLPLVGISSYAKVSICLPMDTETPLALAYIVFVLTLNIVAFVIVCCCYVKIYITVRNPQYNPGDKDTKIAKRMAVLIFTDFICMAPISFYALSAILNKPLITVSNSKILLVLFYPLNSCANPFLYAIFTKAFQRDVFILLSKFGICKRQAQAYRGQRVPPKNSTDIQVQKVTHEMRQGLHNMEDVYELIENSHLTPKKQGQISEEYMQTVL
How it was run: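 TSHR-HEK293 cells in agonist mode, 30 min room-temperature step, then cAMP measured by competitive HTRF (cAMP-d2 with anti-cAMP cryptate) after 1 h at room temperature. Tested at 15 concentrations in triplicate.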

[6] = qHTS assay to identify small molecule agonists of the hypoxia (HIF-1) signaling pathway - cell viability counter screen (AID 1224844; calls by dose curve; further: nearly all actives have a fitted effect of over 50% in size)
How it was run: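 Multiplexed with the HRE beta-lactamase assay, this viability read used CellTiter-Glo luminescence (30 min, RT) on HRE-bla ME-180 cells treated 17 hrs with compounds in 0.5% dialyzed FBS medium.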

[7] = qHTS assay to identify small molecule agonists of H2AX (AID 1224845; active means well fitted activation curve with a large enough effect in the signal ratio in the repeat runs, not every such curve was filed as active; the % refers to the signal ratio)
How it was run: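 Wild-type CHO-K1 cells, plated overnight, exposed 3hr at 37C to 15 concentrations (0.76% DMSO final). Lysed, then HTRF anti-pH2AX (S139) cryptate and anti-H2AX-d2 antibodies, 24 hr room temperature; 665/620 nm emission read.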

[8] = qHTS assay to identify small molecule agonists of the hypoxia (HIF-1) signaling pathway (AID 1224846; active means well fitted activation curve with a large enough effect in the signal ratio in the repeat runs, not every such curve was filed as active; the % refers to the signal ratio)
How it was run: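 Hypoxia-pathway activation was scored as increased beta-lactamase from an HRE-controlled reporter in ME-180 cells; plated at 2,000 cells per well with 0.5% dialyzed FBS, they were exposed 17 hrs to compounds and then given CCF4-AM.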

[9] = qHTS assay to identify small molecule agonists of H2AX - cell viability counter screen (AID 1224847; calls by dose curve; further: top concentration of the series differs between compounds; nearly all actives have a fitted effect of over 30% in size)
How it was run: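 Compounds tested at 15 concentrations were incubated 3 hr at 37C with wild-type CHO-K1 cells; cellular ATP-based luminescence (CellTiter-Glo) indicated viability.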

[10] = qHTS RealTime-Glo MT Cell Viability Assay in HepG2 cells - 24 hour (AID 1224867); further: nearly all actives have a fitted effect of over 50% in size
How it was run: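 Cells + NanoLuc/prosubstrate dispensed (600 cells/well) → 5 h at 37 C/5% CO2 → compounds in DMSO transferred → 40 h incubation at 37 C, luminescence read at 0, 8, 16, 24, 32, 40 h.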

[11] = qHTS RealTime-Glo MT Cell Viability Assay in HEK293 cells - 32 hour (AID 1224868); further: top concentration of the series differs between compounds; nearly all actives have a fitted effect of over 50% in size
How it was run: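 Tox21 10K qHTS, HEK293, 600 cells/well, RealTime-Glo reagent co-dispensed with cells; 5 h preincubation, compound by pintool, 37 C, luminescence at 0–40 h.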

[12] = A CellTox Green Cytotoxicity Assay to monitor cytotoxicity in HEK293 cells - 0 hour (AID 1224869); further: nearly all actives have a fitted effect of over 50% in size
How it was run: (§1)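 Seeding of HEK293 cells together with cytotoxicity dye preceded a 5 h incubation at 37 C/5% CO2. Test compounds in DMSO were then added and fluorescence monitored across 40 h.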

[13] = qHTS RealTime-Glo MT Cell Viability Assay in HepG2 cells - 40 hour (AID 1224870); further: nearly all actives have a fitted effect of over 50% in size
How it was run: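 HepG2 cells (600/well) mixed with RealTime-Glo MT reagent, settled 5 h at 37 C/5% CO2 before compound addition. Nonlytic NanoLuc luminescence from viable-cell prosubstrate reduction read repeatedly during 40 h treatment at 37 C.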

[14] = A CellTox Green Cytotoxicity Assay to monitor cytotoxicity in HEK293 cells - 40 hour (AID 1224871); further: nearly all actives have a fitted effect of over 45% in size
How it was run: as §1

[15] = qHTS assay to identify small molecule agonists of the estrogen related receptor signaling pathway with the pleiotropic PPARgamma coactivator (PGC) from Tox21 10K library (AID 1224842); further: nearly all actives have a fitted effect of over 15% in size
How it was run: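 PGC/ERR reporter cell line, 2,000 cells per well, incubated 6 h at 37 C before 23 nL compound in DMSO was added. After 18 h at 37 C, One-Glo luminescence read following 30 min at room temperature.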

[16] = qHTS assay to identify small molecule antagonists of the estrogen related receptor (ERR) signaling pathway from Tox21 library (AID 1224848); further: nearly all actives have a fitted effect of over 50% in size
How it was run: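 ERR reporter cell line (from NTP) seeded 2,000 cells/well, rested 6 h at 37 C/5% CO2, then pin-dosed with compounds in DMSO. After 18 h at 37 C, ONE-Glo added; luminescence read after 30 min at room temperature.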

[17] = qHTS assay to identify small molecule agonists of the estrogen related receptor (ERR) signaling pathway from Tox21 library (AID 1224849; calls by dose curve; further: nearly all actives have a fitted effect of over 15% in size); details: ERR reporter cell line, ONE-Glo luciferase, 18 h; at 92.4 µM (top of the series) unless noted
How it was run: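 Six hours post-seeding at 37 C/5% CO2, ERR cells receive DMSO-solubilised compounds; after 18 h at 37 C, ONE-Glo reagent is applied and luminescence recorded.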

[18] = qHTS assay to identify small molecule antagonists of the estrogen related receptor signaling pathway with the pleiotropic PPARgamma coactivator (PGC) from Tox21 10K library (AID 1224841; call rule not given here)
How it was run: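 Each well held 2,000 PGC/ERR cells, pre-incubated six hours (37 C, 5% CO2). Test substances in DMSO were added by pin tool and left for 18 h at 37 C before luciferase detection by One-Glo.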

[19] = target: Nuclear receptor subfamily 1 group I member 3 (Homo sapiens) (UniProt Q14994); assay: qHTS assay to identify small molecule agonists of the constitutive androstane receptor (CAR) signaling pathway (AID 1224839);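 further: HepG2 cells stably carrying human CAR and a CYP2B6 luciferase reporter; nearly all actives have a fitted effect of over 15% in size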
Nuclear receptor subfamily 1 group I member 3 (Homo sapiens), sequence (Q14994 whole entry, looked up): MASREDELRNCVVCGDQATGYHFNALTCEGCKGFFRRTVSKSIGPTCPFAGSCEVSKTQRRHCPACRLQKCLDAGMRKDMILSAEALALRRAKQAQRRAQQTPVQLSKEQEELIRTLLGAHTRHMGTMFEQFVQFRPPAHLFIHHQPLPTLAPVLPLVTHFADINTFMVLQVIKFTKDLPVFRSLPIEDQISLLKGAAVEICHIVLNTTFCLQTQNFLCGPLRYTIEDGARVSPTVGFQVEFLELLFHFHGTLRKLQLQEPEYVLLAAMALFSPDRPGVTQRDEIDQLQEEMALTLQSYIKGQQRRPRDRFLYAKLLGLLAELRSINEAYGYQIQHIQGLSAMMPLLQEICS
How it was run: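 Compounds tested at 15 concentrations on HepG2 cells stably harbouring hCAR and CYP2B6-2.2kb reporter constructs, co-treated with PK11195 (0.75 uM final), 24 h at 37 C; luminescent reporter signal quantified.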
On the % scale 0 is the no-effect control and ±100 the full control effect.

CN(CC1(C)CCCO1)S(=O)(=O)c1ccc(Cl)c(S(N)(=O)=O)c1 (centres undefined)
inactive: Potency [1] | Potency [2] | Potency [3] | Potency [4] | Potency [5] | Potency [6] | Potency [7] | outcome [8] | Potency [9] | Potency [10] | Potency [11] | Potency [12] | Potency [13] | Potency [14]

CC(Oc1c(Cl)cccc1Cl)C1=NCCN1 (centres undefined)
inactive: Potency [1] | Potency [2] | Potency [3] | Potency [4] | Potency [15] | Potency [5] | Potency [7] | outcome [8] | Potency [9] | Potency [16] | activity change, positive = activation [17] -3.99% [at 42.5 µM] | Potency [10] | Potency [11] | Potency [12] | Potency [13] | Potency [14]

CCC1(C)NC(=O)NC1=O (centres undefined)
inactive: Potency [1] | Potency [2] | Potency [3] | Potency [4] | Potency [5] | Potency [6] | Potency [7] | outcome [8] | Potency [9] | Potency [10] | Potency [11] | Potency [12] | Potency [13] | Potency [14]

O=[N+]([O-])c1nccn1CO[C@@H](CO)[C@H](O)CO
inactive: Potency [1] | Potency [2] | Potency [3] | Potency [4] | Potency [18] | Potency [15] | Potency [5] | Potency [6] | Potency [7] | outcome [8] | Potency [9] | Potency [16] | activity change, positive = activation [17] 7.4% [at 42.5 µM] | Potency [10] | Potency [11] | Potency [12] | Potency [13] | Potency [14]

CN1C(=O)CC(c2ccccc2)C1=O (centres undefined)
inactive: Potency [1] | Potency [2] | Potency [3] | Potency [19] | Potency [4] | Potency [5] | Potency [6] | Potency [7] | Potency [9] | Potency [10] | Potency [11] | Potency [12] | Potency [13] | Potency [14]

N#Cc1ccc(C(c2ccc(C#N)cc2)n2cncn2)cc1
inactive: Potency [1] | Potency [2] | Potency [3] | Potency [4] | Potency [5] | Potency [6] | Potency [7] | outcome [8] | Potency [9] | Potency [10] | Potency [11] | Potency [12] | Potency [13] | Potency [14]

CC(C)C(=O)OCC(C)(C)C(O)C(C)C (centres undefined)
inactive: Potency [1] | Potency [2] | Potency [3] | Potency [4] | Potency [5] | Potency [6] | Potency [7] | outcome [8] | Potency [9] | Potency [10] | Potency [11] | Potency [12] | Potency [13] | Potency [14]
